# Measured values taken from PubChem BioAssay (NCATS).
# Records with an inconclusive call do not appear. Entries that show only a call come without a potency. The source made the active and inactive calls. The call rests on the fitted dose curve; in most records, active means well fitted curve in the direction sought with a large enough effect; inconclusive means small, poorly fitted or top-dose-only effect, or another doubt; inactive means no such curve, though single readings can be large; an effect the other way counts as inactive or inconclusive.
# How the values were obtained:
# [1] = qHTS to identify inhibitors of the type 1 interferon - major histocompatibility complex class I in skeletal muscle: primary screen against the NCATS LOPAC collection (AID 1347405);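 further: human myoblasts with HiBiT tag on endogenous HLA-B stimulated by IFN-beta; lytic HiBiT luminescence reporting HLA-B protein level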
# Method in brief: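 First, engineered myoblasts carrying HLA-B-HiBiT were seeded in medium lacking dexamethasone with 4 ng/ml IFN-beta. After 1 hr, compounds were pinned in (top 46 uM final, 7 points). After 24 hrs at 37 C, luminescence was measured following 10 min lysis.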
# [2] = qHTS for inhibitors of adenylyl cyclases using a fission yeast platform: a pilot screen against the NCATS LOPAC library (AID 1347410)
# Method in brief: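 Inhibition of GNAS-stimulated AC9 activity in S. pombe was inferred from derepression of a PKA-repressed fbp1-GFP reporter, measured as cytometric fluorescence after 18 h at 30C with compounds at up to 57 µM.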
# [3] = Validation qHTS assay for inhibitors of Activation Induced Cytidine Deaminase (AID): UDG Counterscreen signal (AID 1347427); further: potency means the concentration at half of the fitted maximal effect
# Method in brief: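 Fluorescence at 560 nm excitation, 665 nm emission reports UDG signal after 250 mM NaOH (2x) addition and 30 min. Enzymes (AID 1 uM, UDG 2 U/mL, at 4/3x) preincubated 10 min with compound, then 4 h with 4x 250 nM DJC20/DJC23 substrate at room temperature.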
# [4] = molecular target: Single-stranded DNA cytosine deaminase (Homo sapiens) (UniProt Q9GZX7); assay: Validation qHTS assay for inhibitors of Activation Induced Cytidine Deaminase (AID): AID signal (AID 1347429)
# Sequence of Single-stranded DNA cytosine deaminase (Homo sapiens) (Q9GZX7 whole entry, looked up): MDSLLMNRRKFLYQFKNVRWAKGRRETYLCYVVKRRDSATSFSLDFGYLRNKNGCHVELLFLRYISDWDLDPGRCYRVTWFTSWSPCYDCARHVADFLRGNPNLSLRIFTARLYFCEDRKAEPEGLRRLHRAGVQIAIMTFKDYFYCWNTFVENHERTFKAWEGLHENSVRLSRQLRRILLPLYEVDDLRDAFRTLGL
# Method in brief: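 Steps: dispense AID with UDG; pin-transfer compound up to 114 uM final; add DJC20/DJC23 substrate and hold 4 hr at room temperature; add NaOH, hold 30 min; read FRET signal (540/590 nm).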
# [5] = qHTS to identify inhibitors of the type 1 interferon - major histocompatibility complex class I in skeletal muscle: primary screen against the NCATS Pharmaceutical Collection (AID 1347407);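 further: luminescence of HiBiT knocked into endogenous HLA-B as interferon-induced MHC class I level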
# Method in brief: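 A qHTS format is used: 8-point, 1:5 compound series with 46 uM top final concentration, applied alongside 4 ng/ml IFN-beta to HLA-B*08:01-HiBiT knock-in myoblasts. Luminescence is measured after 24 h treatment.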
# [6] = molecular target: Protein phosphatase 1D (Homo sapiens) (UniProt O15297); assay: RapidFire Mass Spectrometry qHTS Assay for Modulators of WT P53-Induced Phosphatase 1 (WIP1) (AID 1347424);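 further: amount of dephosphorylated VEPPL-S-QETFS peptide product formed by WIP1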; further: potency means the concentration at half of the fitted maximal effect
# Sequence of Protein phosphatase 1D (Homo sapiens) (O15297 whole entry, looked up): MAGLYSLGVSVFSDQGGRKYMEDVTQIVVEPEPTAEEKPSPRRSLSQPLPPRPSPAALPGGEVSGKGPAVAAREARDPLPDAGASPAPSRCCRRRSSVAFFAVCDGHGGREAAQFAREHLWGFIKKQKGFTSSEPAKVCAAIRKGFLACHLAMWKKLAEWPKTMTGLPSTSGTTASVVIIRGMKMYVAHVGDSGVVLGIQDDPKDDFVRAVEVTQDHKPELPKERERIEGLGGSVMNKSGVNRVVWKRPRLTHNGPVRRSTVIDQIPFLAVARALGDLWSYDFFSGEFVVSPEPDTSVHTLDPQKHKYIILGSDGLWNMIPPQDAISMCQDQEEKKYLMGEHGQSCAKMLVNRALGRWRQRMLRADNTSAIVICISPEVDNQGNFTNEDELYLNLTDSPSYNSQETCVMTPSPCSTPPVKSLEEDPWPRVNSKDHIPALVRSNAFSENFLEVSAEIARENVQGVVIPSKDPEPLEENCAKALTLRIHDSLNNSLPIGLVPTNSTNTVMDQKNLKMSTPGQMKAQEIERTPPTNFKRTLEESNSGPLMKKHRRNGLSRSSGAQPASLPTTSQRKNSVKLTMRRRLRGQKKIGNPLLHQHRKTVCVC
# Method in brief: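 Mass-spectrometric measurement of dephosphorylated peptide after a 5 min room-temperature reaction of 10 nM WIP1 with 2 uM phosphopeptide, following 1 h compound preincubation in 30 mM MgCl2 buffer.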
# [7] = molecular target: Protein phosphatase 1D (Homo sapiens) (UniProt O15297); assay: Rhodamine-PBP qHTS Assay for Modulators of WT P53-Induced Phosphatase 1 (WIP1) (AID 1347425)
# Method in brief: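 WIP1 (5 nM final) was preincubated with compound for 1 hour at room temperature. It then dephosphorylated 10 uM VEPPL-pS-QETFS peptide in Tris-HCl pH 7.5 with 30 mM MgCl2. Released Pi was detected by 10 uM Rh-PBP fluorescence (ex 525/em 598 nm) read at 1-min intervals for 11 min, as delta f1 - f0.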
# [8] = qHTS to identify inhibitors of the type 1 interferon - major histocompatibility complex class I in skeletal muscle: primary screen against the NCATS Mechanism Interrogation Plate v5.0 (MIPE) Libary (AID 1347411); further: nearly all actives have a fitted effect of over 65% in size
# Method in brief: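 Seed engineered human myoblasts (HLA-B HiBit) in medium without dexamethasone containing 4 ng/ml IFN-beta; after 1 hr add compound titrations (top 46 uM final). Incubate 24 hrs at 37 C, lyse 10 min with HiBiT reagent, read luminescence.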
compound,measurement,setting,value
NCC(O)c1cc(O)c(O)cc1F (configuration not stated),Potency,[1],inactive
same,outcome,[2],inactive
same,Potency,[3],inactive
same,Potency,[4],inactive
Nc1ccc(CCN2CCN(c3cccc(C(F)(F)F)c3)CC2)cc1,Potency,[1],inactive
same,outcome,[2],inactive
same,Potency,[3],inactive
same,Potency,[4],inactive
CCCSP(=O)(OCC)SCCC,outcome,[5],inactive
same,Potency,[6],inactive
same,outcome,[7],inactive
C[CH2][Hg][S]c1ccccc1C(=O)O,outcome,[5],inactive
same,Potency,[6],35.5 µM (active)
OCc1cnc[nH]1,outcome,[2],inactive
same,Potency,[3],inactive
same,Potency,[4],inactive
CCCn1c(=O)c2[nH]c(C3CCCC3)nc2n(CCCOC(=O)c2ccc(S(=O)(=O)F)cc2)c1=O,outcome,[2],inactive
same,Potency,[3],inactive
same,Potency,[4],inactive
CCCN(CCC)C1Cc2cc(OC)c(OC)cc2C1,outcome,[2],inactive
same,Potency,[3],inactive
same,Potency,[4],inactive
NC(=O)CI,outcome,[2],inactive
same,Potency,[3],inactive
same,Potency,[4],inactive
NC(=O)c1ccc(OCC(O)CN2CC=C(c3ccc(F)cc3)CC2)cc1 (configuration not stated),outcome,[2],inactive
same,Potency,[3],inactive
same,Potency,[4],inactive
C[C@]12Cc3cn4c(nc3C=C1CCC1C2CC[C@@]2(C)[C@H]1CC[C@@]2(O)C#N)nc1ccccc14 (some centres not stated),outcome,[2],inactive
same,Potency,[3],inactive
same,Potency,[4],inactive
N=C(N)c1ccc(CS(=O)(=O)F)cc1,outcome,[2],inactive
same,Potency,[3],inactive
same,Potency,[4],inactive
COc1ccc2c(c1O)-c1cccc3c1[C@@H](C2)N(C)CC3,outcome,[2],inactive
same,Potency,[3],inactive
same,Potency,[4],inactive
Nc1cc2c(ncn2CCOCP(=O)(O)O)c(=O)[nH]1,outcome,[2],inactive
CN1CCC[C@@H]1Cc1c[nH]c2ccc(Nc3ncccc3[N+](=O)[O-])cc12,outcome,[2],inactive
C#CCN[C@H](C)Cc1ccccc1,outcome,[2],inactive
same,Potency,[3],inactive
same,Potency,[4],inactive
COc1ccc(CNC(=O)/C=C/c2ccc3[nH]cc(CCN(C)C)c3c2)cc1,outcome,[2],inactive
same,Potency,[3],inactive
same,Potency,[4],inactive
C[C@H](N)Cc1cccc(C(F)(F)F)c1,outcome,[2],inactive
same,Potency,[3],inactive
same,Potency,[4],inactive
CCOC(=O)c1ncn2c1[C@@H]1CCCN1C(=O)c1cc(OC)ccc1-2,outcome,[2],inactive
same,Potency,[3],inactive
same,Potency,[4],inactive
C[N+]1(C)CCc2cc3c(cc2[C@H]1[C@@H]1OC(=O)c2c1ccc1c2OCO1)OCO3,outcome,[2],inactive
same,Potency,[3],inactive
same,Potency,[4],inactive
COc1ccc2[nH]c3c(c2c1)CCNC3,outcome,[2],inactive
same,Potency,[3],inactive
same,Potency,[4],inactive
Cc1o[nH]c(=O)c1CC(N)C(=O)O (configuration not stated),outcome,[2],inactive
same,Potency,[3],inactive
same,Potency,[4],inactive
O=[N+]([O-])c1ccc2nc(N3CCNCC3)ccc2c1,outcome,[2],inactive
same,Potency,[3],inactive
same,Potency,[4],inactive
CN1CCC(c2c[nH]c3ccc(O)cc23)CC1,outcome,[2],inactive
same,Potency,[3],inactive
same,Potency,[4],inactive
CC(N)Cc1c[nH]c2ccc(O)cc12 (configuration not stated),outcome,[2],inactive
same,Potency,[3],inactive
same,Potency,[4],inactive
CC(C)(C)c1cc(C=C(C#N)C#N)cc(C(C)(C)C)c1O,outcome,[2],inactive
same,Potency,[3],70.8 µM (active)
same,Potency,[4],inactive
NCCc1ccc(S(=O)(=O)F)cc1,outcome,[2],inactive
same,Potency,[3],inactive
same,Potency,[4],inactive
O=S1(=O)N(CCN2CC=C(c3c[nH]c4cc(F)ccc34)CC2)c2cccc3c2N1CCC3,outcome,[2],inactive
same,Potency,[3],inactive
OC1CCCCC1N1CCC(c2ccccc2)CC1 (configuration not stated),outcome,[2],inactive
same,Potency,[3],inactive
same,Potency,[4],inactive
O=C1C=CC(=O)C=C1,outcome,[2],inactive
same,Potency,[3],inactive
same,Potency,[4],inactive
CC(Cc1ccc(OCC(=O)O)cc1)NCC(O)c1cccc(Cl)c1 (configuration not stated),outcome,[2],inactive
same,Potency,[3],inactive
same,Potency,[4],inactive
C[N+]1(C)CCN(c2ccccc2)CC1,outcome,[2],inactive
same,Potency,[3],inactive
same,Potency,[4],inactive
Ic1ccccc1CNC1C2CCN(CC2)C1C(c1ccccc1)c1ccccc1 (configuration not stated),outcome,[2],inactive
same,Potency,[3],inactive
same,Potency,[4],inactive
CC(C)(C)OC(=O)NC1[C@H]2CNC[C@@H]12 (some centres not stated),outcome,[2],inactive
C[N+](C)(C)CCOC(=O)CBr,outcome,[2],inactive
same,Potency,[3],inactive
same,Potency,[4],inactive
CN(N=O)c1ccc(O)c(O)c1,outcome,[2],inactive
O=[N+]([O-])c1cc(O)c(O)c([N+](=O)[O-])c1,outcome,[2],inactive
same,Potency,[3],inactive
same,Potency,[4],inactive
O=C1CC[C@@]2(O)C3Cc4ccc(O)c5c4C2(CCN3CC2CC2)[C@H]1O5 (some centres not stated),outcome,[2],inactive
Oc1ccc2c3c1O[C@H]1c4[nH]c5ccccc5c4C[C@@]4(O)C(C2)N(CC2CC2)CCC314 (some centres not stated),outcome,[2],inactive
same,Potency,[3],inactive
same,Potency,[4],inactive
C[C@H](Cc1ccc2c(c1)OC(C(=O)O)(C(=O)O)O2)NC[C@H](O)c1cccc(Cl)c1,outcome,[2],inactive
same,Potency,[3],inactive
same,Potency,[4],inactive
CCCC[N+]1(C)C2CC(OC(=O)[C@H](CO)c3ccccc3)CC1C1OC12 (some centres not stated),outcome,[2],inactive
same,Potency,[3],inactive
same,Potency,[4],inactive
C[Se]C[C@H](N)C(=O)O,Potency,[3],inactive
same,Potency,[4],inactive
O=c1c2ccccc2[se]n1-c1ccccc1,Potency,[3],inactive
same,Potency,[4],inactive
COc1cc(CC(C)N)c(OC)cc1I (configuration not stated),Potency,[3],inactive
same,Potency,[4],inactive
COc1cc(C)[nH]c(=O)c1CNC(=O)c1c(C)n([C@H](C)C2CCOCC2)c2ccccc12,outcome,[8],inactive
